# Only some compounds are listed: those with a hit (about 1.2% of all), similar ones and a draw of the others.
# RN4220 kill = growth inhibition of S. aureus RN4220, primary screen, OD600. 16 h. inhibition, % (test concentration not listed). 330,000 tested, 0.33% active; in the data active = inhibition above about 85%;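 note: plate controls were untreated cells for no effect and reference antibiotic for full effect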
# PrP 5UTR inh = inhibition of PrP 5' UTR reporter expression. AID 488862, 2010. cell-based PrP 5' UTR mRNA reporter, plate reader. inhibition, % (concentration not given with the values). 340,000 tested, 0.35% active; in the data active = inhibition above about 52%; note: 0 = median of the neutral control wells
# PfHsp40 yeast = rescue of yeast from PfHsp40 toxicity, primary screen, S. cerevisiae, ATP luminescence. S. cerevisiae expressing PfHsp40, growth rescue. growth rescue, % at 12.5 µM. 340,000 tested, 0.68% active. AID 504582, 2011; in the data active = growth rescue above about 28%, passing the limit was not always enough; inconclusive = no clear call, values can overlap the other calls;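 note: yeast W303a lacking pdr1 and pdr3 grown in galactose medium; growth measured after three days at 30 °C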
# Sa ugtP lethal = growth inhibition of ugtP-null S. aureus, primary screen, RN4220 ugtP deletion, OD600 | growth inhibition, % (no concentration beside the values) | AID 1259309, 2017 | 16 h | 330,000 tested, 0.54% active; in the data active = growth inhibition above about 68%;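 note: plate controls were untreated wells for no effect and antibiotic for full effect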
# TcdB inh = TcdB glycohydrolase inhibitors, primary screen, biochemical, single point, plate reader. Toxin B (Clostridioides difficile), P18177. TcdB glycohydrolase enzymatic assay. inhibition, % at 9.99 µM. 350,000 tested, 0.24% active. AID 652162, 2013; in the data active = inhibition above about 10%
# * = called active by the depositor; ? = inconclusive; . = not tested or not shown.
SMILES,RN4220 kill,PrP 5UTR inh,PfHsp40 yeast,Sa ugtP lethal,TcdB inh
O=C(NNC(=O)c1cccc(Cl)c1)NNC(=O)c1cccc(Cl)c1,3,-2,0,2,1
O=C(NN=Cc1ccccc1[N+](=O)[O-])c1ccc2c(c1)OCCO2,6,.,.,3,.
N#Cc1c(=O)c2nc(NCCCO)ncc2n2c(=O)c3ccccc3[nH]c12,-1,-22,83*,0,1
CCCC(CN1CCCC1CN1C(N)=NCC1Cc1ccccc1)N1CC(C(C)CC)N(CCc2ccc(Cl)c(Cl)c2)C1=N (stereo not drawn),101*,.,.,100*,.
O=[N+]([O-])c1cccc2nc(-c3ccccc3)c(-c3ccccc3)nc12,3,-10,1,97*,1
COc1ccc2c3c([nH]c2c1)[C@@H](CO)N(C(=O)Nc1ccc(F)cc1)CC31CCN(S(=O)(=O)c2cccs2)CC1,.,.,.,.,1
O=C(Nc1ccc(F)cc1)Nc1cc(OCC(F)(F)F)cc(OCC(F)(F)F)c1,92*,-4,-1,100*,.
CCc1nc(SCc2cccnc2)c2c(=O)n(C)c(=O)n(C)c2n1,.,-4,1,.,3
CC(CN1CCCC1CN1C(N)=NCC1Cc1ccccc1)N1CC(Cc2ccccc2)N(CCCC2CCCC2)C1=N (stereo not drawn),101*,.,.,100*,.
C[C@@H]1CN([C@H](C)CO)S(=O)(=O)c2ccc(C3=CCCC3)cc2O[C@H]1CN(C)Cc1cccnc1,.,.,.,.,2
C=CCc1cccc(/C=N/NC(=O)c2ccccc2Br)c1O,.,-3,?,.,5
COc1ccc(C#Cc2ccc3c(c2)[C@@H]2[C@@H](CCN2S(=O)(=O)c2ccccc2C)[C@H](CO)N3C)cc1,.,.,.,.,0
COc1ccc(/C=N/N=C2/NC(=O)C(CC(=O)NC(N)=O)S2)cc1 (stereo not drawn),.,-30,-1,.,11*
CC1(C)CC(=O)C2=C(C1)c1c(ccc3ccccc13)NC2c1cc([N+](=O)[O-])cc([N+](=O)[O-])c1O (stereo not drawn),95*,-23,1,90*,-2
C[C@H]1CN([C@@H](C)CO)C(=O)c2c(c3ccccc3n2C)-c2ccccc2CO[C@H]1CN(C)C,.,.,.,.,11*
COc1cc(/C=C/c2nc(N)nc(-c3ccccc3O)n2)cc(OC)c1OC,0,-4,-2,7,.
O=C(NC1CCCCC1)N[C@@H]1CC[C@H](CC(=O)N2CCOCC2)O[C@H]1CO,.,.,.,.,-1
CCNc1ccc(Br)cc(C(=O)/C=C/c2ccc(Cl)cc2)c1=O,1,-24,1,5,.
Cc1ccc2sc(N(CCCN(C)C)C(=O)c3ccc(S(=O)(=O)N4CCc5ccccc5C4)cc3)nc2c1C,3,-24,79*,-4,1
Cc1cc(OCCOc2cccc3cccnc23)cc(C)c1Cl,0,-31,1,-4,.
c1ccc(-c2onc(-c3ccco3)c2-c2ccc3[nH]ccc3c2)cc1,-31,-18,-1,85*,1
Cc1cc(C)cc(C(=O)NC(=S)Nc2ccc(Cc3ccncc3)cc2)c1,2,-18,5,87*,1
COc1ccc2c3c([nH]c2c1)[C@H](CO)N(C(=O)CC1CC1)CC31CN(Cc2ccncc2)C1,.,.,.,.,1
CCC[C@@H](CN1CCC[C@H]1CN1C(N)=NC[C@H]1CC(C)C)N1C[C@@H](Cc2ccccc2)N(CCCC2CCCC2)C1=N,100*,-7,1,101*,1
CCCN1C(=O)COc2ccc(C(=O)c3ccccc3C(=O)O)cc21,-1,-8,-1,0,0
SMILES,RN4220 kill,PrP 5UTR inh,PfHsp40 yeast,Sa ugtP lethal,TcdB inh
C[Se]C[C@@H](N)C(=O)O,.,-21,3,.,-8
CC(C)NC(=O)Nc1ccc2c(c1)CC(=O)N([C@H](C)CO)C[C@H](C)[C@@H](CN(C)C(=O)NC1CCCCC1)O2,.,.,.,.,-1
O=c1c2ccccc2c(-c2ccccc2)nn1Cc1c(Cl)cccc1Cl,-13,1,1,96*,.
CC(C)c1cn(CC[C@H]2CC[C@@H](NS(=O)(=O)Cc3ccccc3)[C@@H](CO)O2)nn1,.,.,.,.,-2
Cc1c(C(=O)NC(=S)Nc2ccccc2N2CCCC2)cccc1[N+](=O)[O-],9,-3,3,96*,-1
CC(C)(C)c1ccc(C(=O)NC(=S)NNC(=O)c2cccs2)cc1,86*,6,465*,92*,.
S=C(NCCN1CCOCC1)NN=Cc1cccs1,2,.,.,3,.
O=C(SCc1c(O)c2ccccc2oc1=O)c1ccccc1,.,.,.,.,-1
O=C(N[C@H]1CC[C@H](CCn2cc(C3(O)CCCC3)nn2)O[C@@H]1CO)C1CCCCC1,.,.,.,.,-1
COc1ccc(-c2nnc(NC(=O)c3ccc(S(=O)(=O)N4CCc5ccccc5C4)cc3)o2)cc1,-3,31,1,99*,.
C=C(C)COc1ccc(-c2[nH]ncc2-c2ccc(Br)cc2)c(O)c1,-12,-21,309*,80,.
CCCN(C)C[C@@H]1Oc2cc(C#Cc3cccc(F)c3)ccc2S(=O)(=O)N([C@@H](C)CO)C[C@@H]1C,.,.,.,.,1
S=c1nc(-c2sccc2OCc2ccc(Cl)cc2Cl)[nH][nH]1,9,-26,45*,-11,3
COc1ccc(NC(=S)NC(=O)/C=C/c2cccs2)cc1,1,-38,-1,84*,1
CCOC(=O)c1ccc(N2CCCCC2)c(NS(=O)(=O)c2cccc(C(F)(F)F)c2)c1,1,-30,0,88*,1
C=C(C)C(=O)Nc1cccc(C2=NOC3(C2)CC(C(N)=O)N(C(=O)C=CCC)C3)c1 (stereo not drawn),0,.,.,-17,.
CN1CCN(c2c(F)cc3c(=O)c(C(=O)O)cn4c3c2SCC4)CC1,99*,-16,0,99*,.
COc1ccccc1C=C1SC(=S)NC1=O,.,-13,0,.,11*
O=c1oc2ccccc2c(O)c1Cc1cc(Cl)c2cccnc2c1O,94*,-19,?,98*,0
Cc1cnc(NC(=O)CCNC(=O)c2ccccc2Cl)s1,7,-12,-2,11,0
S=C(Nc1ccc(Cl)cc1)c1nc2ccccc2[nH]1,99*,-67,5,96*,.
Cc1ccc(S(=O)(=O)NC2CC3CCC2C3)cc1 (stereo not drawn),6,.,.,4,1

# Source: PubChem (several laboratories)
